# From the supplement of paper PMC6555819
# Experiments:
# Experiment in all cases: PBM binding z-score (relative to random genomic background probes); higher = stronger binding; sequences stand for … in GC…GCGATTGACAGCGTAGAATGAAGG
# [1] = test system: RARb homodimer (NR concentration 270 nM)
# Summary of the method: (§1)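 Binding buffer was PBS pH 7.4 with 2% milk, 0.02% Triton X-100, 1 mM DTT, 0.2 mg/mL BSA and 0.4 mg/ml salmon testes DNA. In it, ligand-free nuclear receptor dimers were incubated 1 h on custom Agilent 4×180K protein-binding microarrays carrying double-stranded probes. Antibodies against each partner (one per run) detected binding, and z-scores were calculated against random background probes after regression normalization of scanned fluorescence.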
# [2] = test system: RARg:RXRa (NR concentration 270 nM, RXRa partner concentration 90 nM)
# Summary of the method: as §1
# [3] = test system: RARg homodimer (NR concentration 270 nM)
# Summary of the method: as §1
# [4] = test system: RXRa DBDmut IVT, anti-RXR (DBD mutation: RXRa K156A/R161A, NR concentration 90 nM)
# Summary of the method: as §1
# [5] = test system: RXRa homodimer (NR concentration 180 nM)
# Summary of the method: as §1
# [6] = test system: THRa:RXRa (NR concentration 90 nM, RXRa partner concentration 90 nM)
# Summary of the method: as §1
# [7] = test system: THRa homodimer (NR concentration 90 nM)
# Summary of the method: as §1
# [8] = test system: VDR:RXRa (NR concentration 270 nM, RXRa partner concentration 90 nM)
# Summary of the method: as §1
# [9] = test system: VDR homodimer (NR concentration 270 nM)
# Summary of the method: as §1
Sequence,PBM binding z-score [1],PBM binding z-score [2],PBM binding z-score [3],PBM binding z-score [4],PBM binding z-score [5],PBM binding z-score [6],PBM binding z-score [7],PBM binding z-score [8],PBM binding z-score [9]
GAAACAGGGTCAGCTAGAGGCCAGAGTATGGAAA,3.26,6.78,4.43,1.52,4.28,3.13,0.117,3.64,0.821
GAATATAGGTAATACAAGGTGAAAGTCCGATTGT,1.27,0.944,0.872,0.644,0.89,4.2,1.38,0.758,0.435
TAGCCTAGGTCATGGGCCAATATACCACGCGAAC,2.95,4.22,4.2,0.955,3.55,3.1,1.43,2.06,0.541
AGAATGAGGTTAAGATCATGGAAACAGAATACAT,0.492,1.94,1.49,0.788,2.62,2.2,0.477,,0.212
CCTAGTTGGTCAAGGGCACACACGCTATAGGTAC,1.78,1.41,1.99,0.232,0.726,1.09,0.605,0.813,1.09
CATTACGGGTCACGAGGTTATAGCACGACGAGCG,4.22,6.35,5.8,2.21,8.02,3.82,1.56,5.57,2.52
TCTAGTTGGTCAAGGGTCACACACTCGAAATGCG,4.19,5.29,4.87,1.59,6.31,3.13,1.47,4.32,2.76
ATATGTAGGTTATCGGGTCATTTAGTTTGCGCAT,3.08,3.19,2.33,1.69,3.5,3.3,2.86,4.24,2.85
CGAACTAGGTAAGAACAGGACAGTGAAGGATGAT,-0.183,0.0419,0.345,-0.391,-0.0524,0.664,-0.177,-0.253,-0.504
ACTATTAGTTGAGACGAGGGCAAGCGATAGGTTG,1.06,0.352,0.635,0.63,0.484,2.28,0.357,,0.593
TCTCGGAGGACACGAAAGGTCAGGGCTCGACATC,4.94,4.98,5.69,1.1,4.39,3.83,2,3.43,0.976
CATACAGGGTCAGCTAGGCCAGAGCAGGGACGGC,3.07,4.3,4.47,1.32,4.21,3.18,0.613,3.75,0.954
ACTAGCAGGCCAAGTTTGGGTCACACAAACAAAG,2.17,2.66,1.73,-0.304,1.44,2.67,1.04,0.933,0.103
CAAACTAGGTCAAGAGGTCAACGTCCGCTTCCCG,5.63,7.92,7.74,2.76,7.68,4.5,2.96,5.97,3.84
CCGACTGGGGCATAGGGTTACCATAAGCCAGCCC,0.968,1.34,0.885,-1.32,1.21,0.957,-0.244,0.304,-1.05
ATCTCTAGGTAAGAGTTCAGTGAATCCCGAGGAT,1.91,1.21,1.51,1.71,1.16,0.872,0.129,2.22,3.85
TCGAGTAGGTTACCAATGTGGCATTCAGCTTTCT,-0.0137,0.035,0.256,0.471,0.375,0.00485,-0.499,-0.0444,-0.622
GCTGCTACGTCAGGTTGGTCAGCTAACGGGTACG,-0.00672,-0.503,-0.278,-0.049,-0.469,-0.38,-0.55,-0.773,-0.226
CGTCCAAGGTCAAAGAGGTCAGTGAATGCCGAGT,5.66,7.1,7.62,4.35,7.47,4.48,3.36,,6.32
CGAACGAGGGCATGAGTTGATAGTAAATGCCGAT,0.956,1.48,1.7,2.41,1.09,1.33,-0.0333,1.17,1.98
AGGATGAGGTTATACGTAGATCAGGGAAGAAAGT,1.66,1.85,1.16,1.66,2.27,2.39,1.27,1.66,1.08
ATCTCTAGGTAAAAGTTCAGCGAATCCCGAGGAT,2.76,2.88,3.02,0.792,2.62,1.58,0.0924,1.69,1.07
CCGACTGGGGCAAAGGTTACCATTCTCAGTACGA,2.08,3.4,1.6,0.683,3.26,1.66,-0.246,1.43,-0.419
CCTTACGGGTCATTCCAGGTTATAGCATCGGAGT,3.03,4.52,4.25,2.86,5.2,5.12,0.692,,2.59
TCTTGTAGATCAAAAGTTAAGAAAGCCGAAGCCT,-0.728,0.0681,-0.147,0.742,0.126,-0.34,-1.33,0.386,-0.181
GCATATAGGTAATACAAGCTGAAAGTCCGATTGT,-0.29,0.165,0.41,0.344,0.524,-0.299,-0.467,-0.105,-0.000967
ATACCAAGGTGATCGTGATGTCGTTGATACTAAC,0.279,0.25,0.334,0.0865,0.28,0.81,0.541,,0.117

Sequence,PBM binding z-score [1],PBM binding z-score [2],PBM binding z-score [3],PBM binding z-score [4],PBM binding z-score [5],PBM binding z-score [6],PBM binding z-score [7],PBM binding z-score [8],PBM binding z-score [9]
ATCTCTAGGTAAACAAGTTCAGTGAATGCCGAAC,1.51,0.719,1.05,1.09,0.385,1.33,0.65,4,2.69
ATCTCAAGGTAACAAGTTCAGTGAAAGAGAGGAC,2.19,1.79,1.79,1.34,1.23,2.16,1.54,2.8,2.9
ATATGTAGGTTATCGGGTCAATCAGTTTGCGCAT,3.02,3.59,2.68,1.45,3.75,3.3,2.53,5.29,2.85
TCTAGCAGGCCAGAGGGTCACTTAAGAGGTACGG,2.71,2.39,2.2,0.154,2.36,1.53,-0.266,1.26,0.361
CGAACTAGGGCATGAGTTGATAGCAAATGCCGAT,0.222,0.852,0.834,0.394,0.388,0.0506,-0.493,0.0428,0.329
CAAACTAGGTCACCGGAAGGTCCAAGTCCGCATG,3.77,5.27,5.86,1.82,3.81,3.59,2.3,3.1,1.68
ATCTCTAGGTAACTAAGTTCAGTGAATGCCGAAC,1.92,1.03,0.956,1.16,0.699,1.67,0.66,4.26,2.04
CCTTACGGGTCACTGACAGGTTATAGAATTTGGA,3.22,5.81,4.95,1.92,5.1,3.02,0.45,3.69,0.936
GGAACGAGGGCATTCGTGTTGATAGCATGGCGAT,0.43,0.848,1.23,3.26,0.575,0.978,-0.391,1.6,1.87
CCGACTAGGGCAGAAAGGTTACCATACCATCCGG,2.4,1.99,1.91,-0.271,1.92,1.21,-0.493,1.13,-0.0974
ATCTCTAGGTAAAAGTTCAGTGATTCCCGAGGAT,2.44,1.69,2.11,0.773,1.47,1.2,0.435,,1.8
CCTAGTTGGTCAAGGCCACACACGCTATAGGTAC,1.52,0.785,1.19,0.685,0.442,1.07,1.18,0.31,0.836
CCGACTGGGGCATAAGGTGACCATAAGCCAGCCC,1.26,0.678,0.621,-1.25,0.516,1.7,0.792,,-0.621
AGTCAAAGTTCAGGACGAGGTAAGGTAAAGCACG,3.46,4.56,4.61,3.11,3.09,3.72,2.26,,2.09
TCTCCTAGGTCAACGATGGTCAGCTAATCTGCTA,3.61,4.5,5.72,1.41,3.49,3.32,1.59,,0.166
TTACCAATGTGAAAGGTCGTTGATGCACGCCTTG,1.76,1.76,0.967,0.906,3.08,1.44,0.0994,,1.66
GCATATAGGTAGTACAAGGTGAAAGTCCGATTGT,0.817,0.404,0.395,0.422,0.53,3.23,1.02,,0.0912
CCTACTGGCCCAAGGTCATTGATCAGTCAAAGCA,3.58,3.48,2.65,1.58,3.16,3.57,2.81,,2.79
CGCACTAGGTCAAGGACAGTGAATCTCCGCACGC,3.34,3.82,4.48,1.72,2.63,3.03,2.15,,0.387
TCATATAGGTAATACAGGTGCAAGTCGGCATCTA,0.266,0.587,0.617,1.65,0.938,1.16,-0.0511,,1.03
TTACCAAGGTGAGCTGAGGTCGTTTATCCAACTC,1.47,1.08,0.862,0.292,1.27,4.58,2.09,,2.23
TAGCCTAGGTCATGCGGGCCAGTATGGTGTCGGC,2.86,4.2,4.58,0.269,3.23,2.96,1.07,,0.682
TCTAGCAGGCCAGAGGGGCACTCAAGAGGTACGG,0.611,0.104,0.165,-0.0321,0.357,-0.399,-0.898,,-0.703
TCTGCTAGGACAGTTGGTCAGCTAACGAGCTGCC,-0.304,-0.493,-0.356,-0.0894,-0.639,-0.274,-0.784,,-1.13
TTACCAAGGAGAAGGTCGTTGATCCCTCTGTAGA,0.592,0.225,0.0485,-0.392,1.27,0.759,-0.096,,0.372
CCTAGTGGGTCAAGGTCACACACGCTATAGGTAC,4.58,5.74,6.11,1.58,5.6,4.22,3.74,,3.44
